Compound activity as filed in PubChem BioAssay.
Gli-Sufu antag – antagonists of Gli-Sufu signaling | Sufu-KO-LIGHT fibroblasts, Gli luciferase reporter luminescence | inhibition, % at 5 µM | 340,000 compounds, 0.74% hits;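 active means inhibition above about 55%, limit read from the data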;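 further: 0% = DMSO-treated cells and 100% = wells with medium but no cells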
NR2F2 inh – NR2F2 (human) inhibition, primary screen; inhibition, % at 8.6 µM; HEK293T NGFI-A luciferase reporter, luminescence; 370,000 compounds, 0.7% hits; P24468;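 active means inhibition above a per-plate cutoff, mean inhibition of test wells between control levels plus 3 SD, cut at about 38% in these data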;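 further: cells cotransfected with COUP-TFII expression vector driving the NGFI-A reporter; 0% = median of COUP-TF2 test wells and 100% = reporter-only cells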
Env fusion inh – inhibitors of HIV Env-mediated cell fusion. AID 651610. 360,000 compounds, 1.1% hits. HeLa-JRFL Env/CEM21 cell fusion, luciferase. inhibition, % at 12.3 µM;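 active means mean replicate inhibition score of at least 50 and every replicate individually at or above 50; inconclusive means only one of the two criteria met; inactive means mean below 50 and not all replicates reaching 50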;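 further: 0% = plate neutral controls and 100% = maraviroc near 300 nM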
aDG glyco up – alpha-DG glycosylation activation; activation, % at 10 µM; Pro5-aDG cells, alpha-DG glycosylation AlphaScreen (IIH6); 0% Pro5, 100% B10-LARGE cell signal; 360,000 compounds, 0.22% hits;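 active means activation of at least 8% versus controls, or a plate z-score of at least 8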;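 further: Pro5 are CHO cells carrying HIG-tagged alpha-DG that lacks glycosylation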
GalR3 antag – human GalR3 antagonism | HEK293 GalR3-CNG cAMP membrane potential fluorescence; galR3 body fused to GalR1 C-terminus | 360,000 compounds, 0.44% hits | inhibition, % at 3 µM;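 active means inhibition above the screen-wide average plus 3 SD, cut at about 13% in these data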;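 further: forskolin and galanin both at EC90 stimulate the cells; cAMP rise reported by CNG channel membrane potential dye signal; 0% = forskolin plus galanin with DMSO and 100% = forskolin alone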
Target sequence (O60755 1-299 limits assumed): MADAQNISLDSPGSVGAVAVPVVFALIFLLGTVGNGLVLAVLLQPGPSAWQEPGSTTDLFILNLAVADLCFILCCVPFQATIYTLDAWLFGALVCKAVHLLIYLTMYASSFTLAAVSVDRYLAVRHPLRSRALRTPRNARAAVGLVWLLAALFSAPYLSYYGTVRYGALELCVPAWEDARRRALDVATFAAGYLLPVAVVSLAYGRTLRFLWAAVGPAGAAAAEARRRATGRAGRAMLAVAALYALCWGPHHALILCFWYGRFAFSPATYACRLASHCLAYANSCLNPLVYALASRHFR
Gal4-VP16 ctr – VP16 inhibition counter-screen for COUP-TFII. shares compounds with NR2F2 inh. HEK293 Gal4-VP16 luciferase reporter, luminescence. inhibition, % at 8.5 µM. 2,500 compounds, 25% hits. AID 687007; in the data active means inhibition above about 13%
NR2F2 inh conf – COUP-TFII (NR2F2) inhibition, confirmation assay | shares compounds with NR2F2 inh | HEK293 NGFI-A luciferase reporter, luminescence | inhibition, % at 8.5 µM | 2,500 compounds, 45% hits | AID 687008;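 active means mean inhibition over three repeats above a set limit taken from the earlier primary screen, cut at about 38% in these data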;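 further: 100% = cells given the luciferase reporter alone without the COUP-TF2 vector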
* hit, by the source's call; i = inactive; u = inconclusive; x = no result given; [ ] = dose if it differs, or a comment. Rows were chosen to be rich in hits. Some 2.1% of all compounds tested hit in one or more screens of this group.

SMILES	Gli-Sufu antag	NR2F2 inh	Env fusion inh	aDG glyco up	GalR3 antag	Gal4-VP16 ctr	NR2F2 inh conf
O=C(Nc1cccc(F)c1)N[C@H]1CC[C@H](CCNS(=O)(=O)c2cccc(Cl)c2)O[C@H]1CO	x	x	28.9[16.7 µM]	x	x	x	x
O=C(CCc1ccccc1)NNC(=O)Cc1ccc(Cl)cc1	-7.0	7.8	12.9	-0.6	-3.8	x	x
COc1ccc(S(=O)(=O)N(C)C[C@H]2Oc3cc(Br)ccc3S(=O)(=O)N([C@H](C)CO)C[C@H]2C)cc1	x	2.1	u	0.0	-9.5	x	x
O=C(CCC(=O)OCC(=O)c1ccc(C(F)(F)F)cc1)OCC(=O)c1ccc(C(F)(F)F)cc1	3.5	10.3	3.6	-0.1	-2.4	x	x
C[C@H](O)C#Cc1cnc2c(c1)C(=O)N([C@H](C)CO)C[C@@H](C)[C@@H](CN(C)C(=O)Nc1ccc(F)cc1)O2	x	x	-21.8[16.7 µM]	x	x	x	x
CCn1cc(/C=C/c2cc[n+](C)cc2)c2ccccc21	57.6*	41.8*	40.4	0.2	-11.9	9.2	20.4
CCCCOc1ccc(C(=O)NC2CCCCN(Cc3cccc(Cl)c3)C2=O)cc1 (configuration not stated)	x	38.3*	x	x	x	-0.7	23.0
CC(=O)OC1CCC2(C)C(CCC3C4CC=C(C(C)=O)C4(C)OC(=O)CC32)C1 (configuration not stated)	x	57.2*	0.8	-0.2	2.3	37.4*	44.2*
CCOC(=O)C(NC(=O)c1ccccc1)(Nc1cccc(C)n1)C(F)(F)F (configuration not stated)	-1.5	39.5*	4.9	0.1	-7.5	-4.7	1.7
COc1ccccc1NC(=O)c1c(Nc2ccccc2C)sc(C(=O)Nc2cccc(Cl)c2)c1N	8.0	38.4*	33.6	3.0	2.6	3.8	60.9*
O=C(N1CCC(C(O)(c2ccccc2)c2ccccc2)CC1)n1ncc(C(O)(c2ccccc2)c2ccccc2)n1	x	43.8*	x	x	x	0.1	10.7
O=C(Nc1ccc(Oc2cccnc2)cc1)C1CCN(Cc2cc(Cl)ccc2O)CC1	3.7	61.5*	10.1	1.3	4.2	7.9	48.2*
COCC(=O)N1[C@@H](C#N)[C@@H](c2ccc(-c3cccc(F)c3)cc2)[C@@H]1CO	x	x	2.3[16.7 µM]	x	x	x	x
N#C[C@@H]1[C@H](c2ccc(-c3cccc(F)c3)cc2)[C@H](CO)N1S(=O)(=O)c1cccc(F)c1	x	x	9.9[16.7 µM]	x	x	x	x
C[C@@H]1CN([C@H](C)CO)C(=O)Cc2cc(NC(=O)Nc3cccc4ccccc34)ccc2O[C@@H]1CN(C)Cc1ccc(Oc2ccccc2)cc1	x	x	-52.2[16.7 µM]	x	x	x	x
Cc1noc(C)c1NC(=O)Nc1ccc2c(c1)C(=O)N([C@@H](C)CO)C[C@H](C)[C@@H](CN(C)Cc1ccccc1)OCCCC[C@H](C)O2	x	x	20.7[16.7 µM]	x	x	x	x
O=C1/C(=C/c2ccncc2)CCC/C1=C\c1ccncc1	1.1	84.5*	89.0*	-0.1	6.1	65.9*	89.7*
CC1(C)N=C(N)N=C(N)N1c1ccc(CCCCc2ccccc2)cc1	x	70.0*	20.2	-0.3	100.6*	28.1*	62.4*
Cc1cc(C(F)(F)F)n(-c2nc(C(=O)NN)cs2)n1	14.3	37.4*	-2.8	-0.2	2.8	-5.7	-4.1
O=C(c1cccc(Cl)c1)N1CCC(=O)N([C@H](COCc2ccccc2)Cc2ccccc2)CC1	x	4.8	4.6	0.8	1.4	x	x
O=C(CN1CCOCC1)Nc1nc(-c2ccc3c(c2)CCN3S(=O)(=O)c2ccccc2)cs1	12.3	42.4*	x	1.6	1.5	0.1	14.8
CN(Cc1ccccc1)C(=O)c1cccc(NC(=O)Cc2ccc(NC(=O)C3CCN(C(=O)CCc4ccccc4)CC3)cc2)c1	20.5	69.8*	22.5	0.1	-3.7	5.3	42.6*
O=C(CCc1ccccc1)NC(NC(=S)Nc1ccc(Br)cc1)C(Cl)(Cl)Cl (configuration not stated)	-1.6	17.4	x	2.1	-7.0	x	x
COc1cc(C(=O)Oc2cccc(Nc3ncnc4ccccc34)c2)cc(OC)c1OC	4.8	60.5*	x	3.1	-6.1	-3.9	48.7*
COc1ccc(CN(C)C[C@H]2OCCCC[C@@H](C)Oc3ccc(NC(=O)c4ccccc4)cc3C(=O)N([C@@H](C)CO)C[C@@H]2C)cc1	x	x	-82.3[16.7 µM]	x	x	x	x
O=C(CCc1nnc(-c2ccc(-c3ccccc3)cc2)o1)NCCc1ccccn1	-16.3	43.3*	27.9	0.2	-2.3	-14.7	23.1
